Active and inactive are the calls of the source. No rule for the calls is given here.
These compounds were tested against Pantothenate synthetase (Mycobacterium tuberculosis (strain ATCC 25618 / H37Rv)) (UniProt P9WIL5) (assay: Coupled enzyme confirmation of inhibitors against recombinant Mtb PanC (AID 375;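 also: 0% = full reaction with vehicle and 100% = no enzyme background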)). Details: coupled enzyme assay; at 10 µM, hits give high values.
Pantothenate synthetase (Mycobacterium tuberculosis (strain ATCC 25618 / H37Rv)), sequence (P9WIL5 whole entry, looked up): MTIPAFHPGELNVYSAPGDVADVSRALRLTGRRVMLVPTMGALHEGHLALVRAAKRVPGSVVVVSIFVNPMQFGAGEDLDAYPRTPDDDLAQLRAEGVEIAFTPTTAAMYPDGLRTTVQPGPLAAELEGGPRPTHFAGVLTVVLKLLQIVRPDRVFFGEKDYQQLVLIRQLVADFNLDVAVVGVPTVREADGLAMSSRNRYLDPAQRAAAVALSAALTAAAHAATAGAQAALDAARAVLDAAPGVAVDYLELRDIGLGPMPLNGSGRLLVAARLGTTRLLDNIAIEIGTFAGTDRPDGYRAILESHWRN
For Cc1cccc(-c2cc3nc(C)cc(NCCCN(C)C)n3n2)c1, the inhibition was 0% (inactive).
With Cc1onc(-c2ccccc2)c1C(=O)NCc1cccnc1 the inhibition was 10% (inactive).
For C=CCSc1nc2c(c(=O)[nH]c(=O)n2C)n1C(C)C, the inhibition was 0% (inactive).
With Cc1nc(N)c(C#N)c(-c2cccnc2)c1C the inhibition was 0% (inactive).
COC(=O)c1ccc(C)c(NS(=O)(=O)c2ccc3c(c2)OCCO3)c1 was tested, and the inhibition was 0% (inactive).
In the case of COc1ccc2[nH]c(=O)c(CN(CCO)S(=O)(=O)c3ccc4c(c3)OCCO4)cc2c1, the inhibition is reported as 0% (inactive).
For c1ccc(-c2nc3ccccc3nc2-c2ccccn2)nc1, the inhibition was 0% (inactive).
With Cc1ccc(S(=O)(=O)NC(C(=O)OCC(=O)NC2CCS(=O)(=O)C2)C(C)C)cc1 (stereo unspecified) the inhibition was 0% (inactive).
Cc1ccc2cc(CN(CCN3CCCC3)C(=O)Nc3ccc(F)cc3)c(=O)[nH]c2c1C was tested, and the inhibition was 0% (inactive).
CCn1cc(C(=O)N=c2sc3ccccc3n2C)c(=O)c2ccc(C)nc21 was tested, and the inhibition was 0% (inactive).
For CCCCS(=O)(=O)NC1=NCN(C2CCN(Cc3ccccc3)CC2)CN1, the inhibition was 5% (inactive).
In the case of CCOC(=O)c1oc2ccccc2c1NC(=O)c1cccc(OC)c1OC, the inhibition is reported as 0% (inactive).
For CC(C)Cc1nc2oc3c(N4CCN(CCO)CC4)ncnc3c2c2c1CCCC2, the inhibition was 0% (inactive).
For COc1cccc(Nc2c(F)c(F)c(F)c(F)c2C(=O)O)c1, the inhibition was 7% (inactive).
With Cc1cccc2cc(CN(Cc3nnnn3Cc3ccccc3)C3CCCC3)c(=O)[nH]c12 the inhibition was 0% (inactive).
With COc1ccc(N(CC(=O)NC2CCCC2)C(=O)Cn2nnc(-c3ccc(C)cc3)n2)cc1 the inhibition was 0% (inactive).

Reference: PubChem BioAssay
